Shiga toxin inh – Shiga toxin inhibition. 9.2% of 290,000 active. Vero cells, Shiga toxin protein synthesis inhibition reporter. inhibition, % at 38.7 µM; in the data active = inhibition mostly above about 28%, no sharp cut-off; inactive = mostly below about 43%; note: 0% is about no effect
NS1 inh – blocks influenza NS1 protein function. AID 2326. 0.4% of 270,000 active. Potency, µM (series often up to 46.1 µM), for inactives: at the highest dose activity, positive = more growth; calls by dose curve; note: potency is the fitted concentration of half-maximal effect; actives are rising curves; nearly all actives have a fitted effect of over 50% in size
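Growth recovery, yeast-based: influenza A NS1 expressed in S. cerevisiae causes slow growth, and suppressors are detected by OD600. The parent strain without NS1 is used as positive control.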
AmpC no deterg – blocks E. coli AmpC beta-lactamase in detergent-free assay; AmpC nitrocefin hydrolysis, absorbance 480 nm, 0.0001% Triton; Potency, µM (top dose mostly 57.1 µM), inactives show at the highest dose activity change, negative = inhibition, actives largely listed as inhibitors; 0.52% of 330,000 active;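 note: potency is the fitted concentration of half-maximal effect; plate controls were no compound for no effect and no enzyme for full effect; nearly all actives have a fitted effect of over 20% in size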
Target sequence (P00811 whole entry, looked up): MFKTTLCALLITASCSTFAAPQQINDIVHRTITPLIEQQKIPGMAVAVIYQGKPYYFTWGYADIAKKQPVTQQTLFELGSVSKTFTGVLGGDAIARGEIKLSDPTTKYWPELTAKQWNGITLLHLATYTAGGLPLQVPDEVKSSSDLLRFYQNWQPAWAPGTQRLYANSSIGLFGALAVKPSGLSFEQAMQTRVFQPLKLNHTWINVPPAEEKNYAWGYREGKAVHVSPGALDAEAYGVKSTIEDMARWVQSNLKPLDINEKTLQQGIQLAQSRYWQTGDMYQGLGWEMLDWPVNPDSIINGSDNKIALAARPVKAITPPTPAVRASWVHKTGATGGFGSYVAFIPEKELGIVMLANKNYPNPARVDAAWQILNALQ
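AmpC (5.3 nM in the dispensed reagent) in 20 mM phosphate pH 7.0 with 0.01% (detergent screen) or 0.0001% Triton X-100 was preincubated with compounds for 15 min at room temperature. Nitrocefin was then added from an 800 uM solution, and hydrolysis was followed at 480 nm.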
Cycloheximide cs – affects cycloheximide protein synthesis inhibition readout, counter-screen; 12% of 300,000 active; max response, %; cell reporter, cycloheximide protein synthesis inhibition counterscreen; AID 2314; in the data active = max response mostly above about 13%, no sharp cut-off; inactive = mostly below about 14%; note: read at 38.3 µM for the half of the compounds with a filed dose; 0% is about no effect
AmpC inh detg – AmpC beta-lactamase inhibition with detergent present | Potency, µM (series often up to 114 µM), for the others: top-dose activity change, negative = inhibition, actives largely listed as inhibitors | AID 485294 | P00811 | 0.041% of 370,000 active | AmpC hydrolysis of nitrocefin, absorbance 480 nm, 0.01% Triton;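 note: potency is the fitted concentration of half-maximal effect; 0% = no-compound wells and -100% = no-enzyme wells; nearly all actives have a fitted effect of over 25% in size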
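20 mM phosphate pH 7.0 + 0.01% (detergent screen) or 0.0001% Triton X-100; 5.3 nM AmpC reagent; cpd preinc 15 min RT; nitrocefin (800 uM stock) to start; A480 q20 s × 4 min; Activity was normalised to no-enzyme and no-compound control wells.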
* = called active by the depositor; ? = inconclusive; · = not tested or not shown; [ ] = dose if it differs, or a comment. The entries come from a sample that favours hits as a whole. Unless noted, calls come from the whole dose curve; as a rule, active = well fitted curve in the direction sought with a large enough effect; inconclusive = small, poorly fitted or top-dose-only effect, or another doubt; inactive = no such curve, though single readings can be large; an effect the other way counts as inactive or inconclusive.

SMILES | Shiga toxin inh | NS1 inh | AmpC no deterg | Cycloheximide cs | AmpC inh detg
CCCn1c(=O)c2ccccc2n2c(SCc3nc4ccccc4s3)nnc12 | 142.2* | -1.3% | -28.9% | 31.1* | -12.0%
CC(=O)Nc1cccc(CCc2nc3ccccc3[nH]2)c1 | · | 7.2% | -24.0% | 22.8* | -13.0%
CCOC(=O)c1c(C)n(-c2ccccc2)c2ccc(OC(=O)c3ccc(OCC)c(OCC)c3)cc12 | · | · | · | · | 9.7%
NC(=O)c1ccc(NC(=O)CCc2nc3ccccc3s2)cc1 | 17.0 | 6.0% | -20.5% | 12.3* | -5.7%
CN1C(=O)/C(=C/c2ccc(N3CCCCCC3)o2)C(=O)NC1=S | 64.3* | 4.8% | -36.3% | 40.2* | -11.0%
CCCn1cnc2cc(NCc3ccccn3)ccc21 | 85.3* | -8.5% | -1.2% | 36.7* | ?
O=C(NCCCN1CCc2ccccc2C1)Nc1ccc(Br)cc1 | -9.0 | -1.8% | -32.4% | 22.6* | -8.9%
CCn1c(CN2CCC(C)CC2)nc2cc(NC(=O)c3cccc([N+](=O)[O-])c3)ccc21 | · | · | · | · | 14.7%
CCCn1nnnc1NCc1ccccc1Cl | -6.2 | 14.4% | -8.6% | -3.0 | 6.3%
CCc1ccc(C)[n+](CC(=O)c2cccs2)c1 | -6.0 | -1.6% | -15.7% | -3.1 | -0.6%
O=S1(=O)NC(c2ccccc2)CC(CC2CCCCC2)O1 (stereo unspecified) | 0.8 | -13.1% | 8.91µM* | -2.3 | -9.3%
COc1ccc(S(=O)(=O)N2Cc3ccccc3CC2C(=O)Nc2ccc3c(c2)OCO3)cc1 (stereo unspecified) | 79.2 | 19.1% | -24.8% | 46.5* | 0.4%
CC(C)(C)c1cc(C(C)(C)C)c2oc(=O)c(-c3nc4ccc(C(=O)O)cc4[nH]3)cc2c1 | · | · | -26.0% | · | ?
O=C(NCc1ccco1)c1ccc2c(c1)C(=O)N(Cc1ccccc1)C2=O | 2.9 | -33.5% | ? | -1.0 | 2.0%
CC(=O)Nc1ccc(C(=O)NC2CCSc3ccccc32)cc1 (stereo unspecified) | 12.9 | -4.7% | -1.7% | 13.8* | -0.8%
COc1ccc(-c2nc(C(=O)O)cs2)cc1OC | 20.1 | · | -7.4% | -2.6 | 2.0%
Cc1cccc(OCc2nc(-c3nonc3N)no2)c1C | 52.7* | -5.8% | -12.5% | 55.8* | 1.1%
CC1CCN(C(=O)CN2C(=O)C(=O)N(C)C2=O)c2ccccc2S1 (stereo unspecified) | · | · | -7.3% | · | 6.5%
O=C(CCCc1nc2ccccc2s1)NCc1ccccc1F | 24.5 | 1.5% | -0.4% | 13.1* | ?
CN(C(=O)c1cc2c(s1)-c1ccc(Cl)cc1SC2)c1cccc(C(F)(F)F)c1 | · | · | · | · | 20.1%
O=C(c1cc2c(ccc3ccccc32)oc1=O)N1CCCC1 | -9.1 | 4.6% | -15.1% | -1.4 | ?
CC(C)(C)C(=O)CC1(O)C(=O)N(Cc2ccccc2)c2ccccc21 (stereo unspecified) | -11.1 | 22.7% | 14.2% | 8.0 | 5.5%
Cn1cc(Cl)c(C(=O)Nc2cccc(Cl)c2Cl)n1 | 29.3 | -2.6% | 7.08µM* | 41.6* | 1.6%
COc1ccc(NC(=O)CSC2=Nc3ccccc3C3=NC(CCC(=O)NCCc4ccccc4)C(=O)N23)c(OC)c1 (stereo unspecified) | · | · | · | · | 2.6%
C=CCNC(=O)c1c(CSc2ccc(F)cc2)noc1C(=O)NCCC | · | · | -9.2% | · | 0.5%
SMILES | Shiga toxin inh | NS1 inh | AmpC no deterg | Cycloheximide cs | AmpC inh detg
Cc1cc(C)c2nc(-c3ccncc3)cc(C(=O)N3CCN(Cc4ccccc4Cl)CC3)c2c1 | -9.2 | -82.9% | 179.2% | 7.7 | -4.7%
Cc1cccc(Nc2ncc3c(n2)CC(c2ccco2)CC3=O)c1 (stereo unspecified) | 20.3 | -6.3% | -26.9% | 15.1* | -16.2%
CCOC(=O)/C(=N/Nc1ccccc1)Sc1nnc(CCc2ccccc2)n1-c1ccccc1 | -5.7 | 26.6% | 19.1% | 3.2 | -3.8%
C/C(=N/N=C(/C)c1cccs1)c1cccs1 | 72.5* | -34.2% | -8.8% | 31.1* | -2.4%
O=C(Cn1cnc2ccccc21)c1ccc(Cl)cc1 | 47.8 | 12.0% | 14.5% | 28.1* | -11.9%
N/C(=N\c1nc2ccccc2o1)NC(=O)c1ccc(Cl)cc1 | 31.3 | 5.3% | -29.3% | 2.5 | 2.1%
CCOC(=O)CCNC(=O)c1ccc2nc(C3CCCCC3)oc2c1 | 26.7 | -14.7% | 35.9% | 17.2* | 0.4%
O=[N+]([O-])c1ccccc1/C=N/NC1=NS(=O)(=O)c2ccccc21 | 30.0 | · | -20.7% | -1.5 | 4.3%
CC(C)COc1ccc(C(=O)NCc2ccco2)cc1 | 35.8* | -44.8% | -29.5% | 14.1* | 1.5%
O=C1CC(=O)N(c2ccccc2)C(=O)N1c1ccccc1 | 17.8 | 12.2% | -57.4% | 16.9* | ?
O=C(CSc1ccc(-c2ccccc2)nn1)c1ccccc1 | 60.1* | 1.7% | -26.9% | 42.1* | ?
Cc1ccccc1OCC(=O)Nc1nnc(-c2ccco2)s1 | -5.1 | 0.6% | -1.3% | 1.3 | 7.0%
O=C(O)CCC(=O)Nc1sc2c(c1C(=O)NC1CCCC1)CCCC2 | -2.4 | 13.2% | -22.1% | -3.4 | -5.8%
CC(C)c1ccc(NC(=O)c2ccccc2NC(=O)C2CC=CCC2C(=O)O)cc1 (stereo unspecified) | 60.2* | ? | -29.3% | 33.4* | -9.9%
O=C(COC(=O)CN1C(=O)C2CCCCC2C1=O)NCc1ccc(Cl)cc1Cl (stereo unspecified) | · | · | 37.9% | · | -13.7%
C=C1C(c2ccc(C)cc2)=CCc2cc(C)cc(C)c21 | 52.5* | · | · | 38.9* | ·
CCCn1c(SCC(=O)NCCc2ccc(Cl)cc2Cl)n[nH]c1=O | -20.8 | -4.1% | -3.2% | -3.4 | 3.2%
Cc1ccc(-c2nnc(SCc3nc(N)nc(Nc4ccccc4C)n3)n2N)cc1 | 8.5 | -2.6% | -3.6% | -4.4 | 2.4%
Cc1[nH]c(=O)[nH]c(=O)c1S(=O)(=O)Nc1cccc(Cl)c1C | · | · | · | · | 12.2%
O=C(OCc1nc2ccccc2s1)c1cc2ccccc2oc1=O | 39.5* | -6.6% | -30.8% | 34.0* | -0.8%
N#Cc1nc(/C=C/c2ccc(F)cc2)oc1N1CCCCCC1 | · | · | · | · | -6.3%
O=C(c1ccc(Cl)cc1)N1CCCC(c2ccccc2)=N1 | -17.6 | -58.6% | -23.4% | 11.2 | -13.4%
O=C(COC(=O)c1c2c(nc3ccccc13)CCCC2)c1cccs1 | 45.8 | -114.2% | 0.0% | 23.1* | -11.2%
C/C(CC(=O)Nc1ccc2c(c1)OCO2)=N\NC(=O)c1ccccc1N | 100.5* | 6.0% | 7.7% | 59.2* | -2.7%
O=C(CCc1nc2ccccc2[nH]1)NCc1ccc2c(c1)OCO2 | -2.5 | 4.3% | -2.4% | -1.1 | ?
CC(C)(C)c1nc2sc3c(c2c(=O)o1)CCCC3 | -6.2 | -7.2% | -9.6% | -5.5 | 1.4%
CN1C(=O)c2ccccc2N(C)C1c1ccccc1Cl (stereo unspecified) | -0.2 | 0.1% | -9.8% | -5.0 | 1.9%
O=C(O)c1ccc(-n2cc(-c3cc4ccccc4oc3=O)[nH]c2=S)cc1 | 64.0* | -1.9% | -9.5% | 31.5* | 1.8%
CN(C)c1ccc(/C=C/c2nc3ccccc3c(=O)[nH]2)cc1 | 38.9* | -2.6% | 0.6% | 33.8* | ?
